In the library only some 5.7% were active in any assay of this set; here they are far more common.
Giardia killer: kills Giardia lamblia. AID 540267. 340,000 tested, 0.15% active. Giardia lamblia trophozoite viability. activity change, % at 7.66 µM, hits read low; in the data active means activity change below about -80%; inconclusive means between about -30% and that limit;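 further: parasites exposed to compound for two days anaerobically before the ATP read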
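Viability, read as ATP luminescence: trophozoites at 100 cells/well, compound added, 48 hrs anaerobic at 37 deg C, then 15-30 min room-temperature development before reading.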
KB-3-1 cytotox: kills parental KB-3-1 adenocarcinoma cells; 400,000 tested, 1.4% active; KB-3-1 viability, CellTiter-Glo ATP luminescence, 72 h; Potency, µM (highest dose often 46.1 µM), hits mostly cytotoxic; AID 1347075; further: potency means the concentration at half of the fitted maximal effect; nearly all actives have a fitted effect of over 60% in size
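Cytotoxicity in the drug-sensitive parental line KB-3-1 was scored as loss of CellTiter-Glo luminescence following 72 h incubation with compound. Values come from curve fitting of normalized concentration-response data.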
A549 viability: kills or reduces viability of A549 cells in Nrf2 counter-screen. 390,000 tested, 0.16% active. Potency, µM (series often up to 46 µM), for inactives: top-dose activity change, negative = cytotoxicity, hits mostly inhibitors. AID 504648. A549 ARE-Fluc cells, CellTiter-Fluor viability, 18-24 h; further: potency means the concentration at half of the fitted maximal effect
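A549 ARE-Fluc cells in 5% FBS OPTI-MEM, 5000 cells/well, rested 2 h then exposed to compounds in concentration-response for 18-24 h at 37 °C. Viability by CellTiter-Fluor fluorescence (Ex 405/Em 525) after 30 min; luciferase luminescence (BugLite, 15 min, RT) read afterwards.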
KB-V1 MDR tox: KB-V1 MDR subline cytotoxicity. 400,000 tested, 3.4% active. Potency, µM (highest dose often 46.1 µM), most hits filed as cytotoxic. KB-V1 MDR cells viability, CellTiter-Glo, 72 h; further: potency means the concentration at half of the fitted maximal effect; nearly all actives have a fitted effect of over 60% in size
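Potencies derive from concentration-effect curves fitted to normalized luminescence (CellTiter-Glo) of KB-V1 cells treated for 72 h at 37 degrees C in phenol-red-free DMEM containing 10% FBS.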
PI4K2A inh: inhibitors of human PI4K2A. purified PI4K2A, ADP-Glo luminescence, 1 h; hits give low values. 420,000 tested, 0.13% active. Q9BTU6. AID 1346378. activity change, negative = inhibition, % at 76.9 µM; in the data active means activity change below about -50%; inconclusive means mostly about -30% to -49%;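 further: -100% = wells without enzyme as full effect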
Target sequence (Q9BTU6 whole entry, looked up): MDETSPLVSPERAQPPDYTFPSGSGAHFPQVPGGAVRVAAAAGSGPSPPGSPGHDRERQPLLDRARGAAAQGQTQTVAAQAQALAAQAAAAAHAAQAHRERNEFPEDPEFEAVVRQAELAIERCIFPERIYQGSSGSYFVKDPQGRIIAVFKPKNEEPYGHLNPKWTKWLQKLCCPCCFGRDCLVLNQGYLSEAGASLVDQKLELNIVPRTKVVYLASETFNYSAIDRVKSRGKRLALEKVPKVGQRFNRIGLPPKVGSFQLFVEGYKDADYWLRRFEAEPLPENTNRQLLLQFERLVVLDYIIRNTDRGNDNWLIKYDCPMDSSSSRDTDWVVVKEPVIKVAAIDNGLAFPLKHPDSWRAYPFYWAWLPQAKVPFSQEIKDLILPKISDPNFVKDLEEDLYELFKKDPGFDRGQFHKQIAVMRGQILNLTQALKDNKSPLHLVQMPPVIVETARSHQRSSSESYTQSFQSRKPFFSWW
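PI4K2A activity was measured by ADP-Glo luminescence: enzyme (4 ug/mL stock) and phosphatidylinositol (1.2 mM stock) in Tris pH 7.5/MgCl2/EGTA/Triton X-100 buffer were reacted with ATP (300 microM stock) for one hour at ambient temperature.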
Nrf2 block: Nrf2 pathway inhibition; A549 ARE-Fluc reporter, luciferase luminescence, 18-24 h; Potency, µM (highest dose often 46 µM), for the others: at the top dose activity change, negative = inhibition, hits mostly inhibitors; 360,000 tested, 2.1% active; AID 504444; further: potency means the concentration at half of the fitted maximal effect; nearly all actives have a fitted effect of over 60% in size
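Reporter: ARE-Fluc in A549. Exposure: 18-24 h, 37 °C, 5% CO2, 5% FBS OPTI-MEM. Readouts: fluorescent cytotoxicity (CellTiter-Fluor), then luminescent Nrf2 signal after BugLite.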
Numbers without * were called inactive; i = inactive; ? = inconclusive; . = no result shown; ! = not confirmed by another sample. Unless noted, the call rests on the fitted dose curve; in most records, active means well fitted curve in the direction sought with a large enough effect; inconclusive means small, poorly fitted or top-dose-only effect, or another doubt; inactive means no such curve, though single readings can be large; an effect the other way counts as inactive or inconclusive. Unless noted, on the % scale 0 is the no-effect control and ±100 the full control effect.

SMILES	Giardia killer	KB-3-1 cytotox	A549 viability	KB-V1 MDR tox	PI4K2A inh	Nrf2 block
COc1cccc(NC(=O)C2CCN(S(=O)(=O)c3c(C)noc3/C=C/c3cccs3)CC2)c1	.	.	-3%	.	-8	?
O=C(O)c1ccc(Oc2nc3ccccc3s2)cc1	10	i	-8%	i	-61*	?
O=C(CSc1nncs1)Nc1ccc(N2CCCCC2)cc1	-6	?	-4%	16µM*	4	-4%
CCc1cc(Cn2nc(-c3ccccc3)cc2C(=O)NCc2cccc(Br)c2)on1	9	?	-15%	23µM*	1	?
CCOC(=O)/C(=C\C=C1/Sc2ccccc2N1CC)C(C)=O	15	i	-9%	5.2µM*	6	-12%
COc1ccc(NS(=O)(=O)c2ccc3oc(SC)nc3c2)cc1	13	?	-1%	?	0	21µM*
Cc1coc2cc3oc(=O)c(CC(=O)NCc4ccccc4)c(C)c3cc12	.	.	0%	.	-1	16%
Cc1ccccc1CN(c1ccc(C(=O)N2CCc3ccccc3C2)cc1)S(C)(=O)=O	5	10µM*	-27%	10µM*	-4	15µM*
c1c2c(cc3sc(N4CCOCC4)nc13)OCO2	-19	i	0%	i	-28	?
O=C(Nc1nc2ccccc2s1)C1CCCO1 (stereo not drawn)	-10	i	0%	i	0	?
O=S(=O)(Nc1nc2ccccc2nc1Nc1cccc(S(=O)(=O)N2CCCCC2)c1)c1ccccc1	-11	15µM*	?	7.3µM*	2	12µM*
COc1cc(C2CC=C(C(=O)O)C(c3ccccc3F)N2S(=O)(=O)c2ccc(C)cc2)cc(OC)c1OC (stereo not drawn)	.	.	.	.	-1	.
Cc1cc(O)c(C(=O)/C=C/c2ccc(Cl)cc2)c(=O)o1	-29	16µM*	0%	?	-4	1%
COc1ccccc1Cc1nc2ccccc2nc1SCC(=O)NCc1ccccc1Cl	.	.	4%	.	5	.
Cc1ccc(C)n1-c1ccc(C(=O)NN)cc1	-10	i	3%	i	-82*	2%
CCn1ncc(Br)c1C(=O)Nc1cccc(F)c1	7	i	4%	i	-1	-9%
CC1(C)CC(=O)c2c(O)c(-c3ccccc3)c(=O)n(-c3ccccc3)c2C1	3	i	-4%	13µM*	-4	-8%
O=C(OCCN1C(=O)c2cccc3c(N4CCOCC4)ccc(c23)C1=O)c1cccc(Cl)c1	-2	13µM*	?	?	-2	-25%
Cc1c(NS(=O)(=O)c2ccc3c(c2)OCCO3)cccc1-c1nc2cccnc2s1	-17	?	-11%	i	-3	21µM*
COC(=O)c1ccc(NC(=S)NC2CCc3ccccc32)cc1 (stereo not drawn)	-24	i	-3%	?	3	?
COc1cc2c(cc1NC(=O)CSc1nnc(-c3ccccc3F)n1-c1ccc(C)cc1)oc1ccccc12	.	.	.	.	-13	.
c1ccc(CCNc2ccccn2)nc1	-3	i	-6%	?	0	12%
C=CS(=O)(=O)c1c2cc(OC)ccc2nc2ccc(OC)cc12	11	?	13%	21µM*	34	-28%
O=C(Nc1ccc(OC(F)(F)F)cc1)c1cc2ccccn2n1	.	10µM*	20%	?	-3	?
COc1ccc(C(=O)C[n+]2cccc3cc(Cl)ccc32)cc1	.	?	.	i	.	.
SMILES	Giardia killer	KB-3-1 cytotox	A549 viability	KB-V1 MDR tox	PI4K2A inh	Nrf2 block
O=C(NCCc1ccccc1)O[C@H]1CC[C@@]23CCCN2C(=O)CCC[C@H]3C1	.	.	.	.	-1	.
COC(=O)[C@]12C[C@H](CC(=O)NCc3cccc(C(F)(F)F)c3)C(=O)N(CCc3ccc(OC)c(OC)c3)C1=C[C@H](COCc1ccccc1)O[C@@H]2C	.	.	.	.	-4	.
CN(c1ccc(C(=O)N2CCOCC2)cc1[N+](=O)[O-])C1CCCCC1	-12	i	-4%	23µM*	-1	2%
CC(=NNC(=S)N1CCN(c2ccccn2)CC1)c1nccs1	-3	?	-27%	?	20	13µM*
Cc1ccc(-c2nnc(Nc3cccc(O)c3)c3ccccc23)cc1S(=O)(=O)N1CCOCC1	.	i	?	i	4	16µM*
CCOC(=O)c1ccc2c(c1)nc(SCC(=O)c1cc3ccccc3o1)n2CC	27	i	-7%	18µM*	0	-22%
COc1ccc2nc(N=Nc3ccc(N(C)C)cc3)sc2c1	-82*	13µM*	?	?	-19	-2%
CCc1noc(C)c1C(=O)N1CCN(CC(=O)OC)CC1	.	.	.	.	-2	.
Cc1ccc(NC(=O)c2ccc(OC(F)(F)F)cc2)cc1S(=O)(=O)N(C)C	9	23µM*	-6%	?	5	12µM*
COc1ccc(-c2ccc(=O)n(Cc3ccccc3)n2)cc1	-13	i	2%	i	-1	-23%
COc1ccc(-n2nc3c(N4CCCC(C(=O)NCc5ccccc5C)C4)nnc(C)c3c2C)cc1 (stereo not drawn)	.	.	18µM*	.	-11	21µM*
Cc1cc(C)n(-c2nc(C)c(C)c(=O)n2CC(=O)Nc2cccc([N+](=O)[O-])c2)n1	.	.	?	.	-2	.
CC(C)(C)OC(=O)NCc1cc(F)ccc1/C=C/S(=O)(=O)NCc1ccc(F)cc1	.	.	.	.	0	.
COc1ccc(-c2nnc(SCC(=O)NN=Cc3c(O)ccc4ccccc34)n2-c2ccc(OC)cc2)cc1	.	.	.	.	-3	.
COc1ccc(C(NC(C)=O)c2cc(Cl)c3cccnc3c2O)cc1OC (stereo not drawn)	11	?	-8%	i	-1	?
CN(C)CCNc1oc(/C=C/c2ccccc2)nc1C#N	-11	i	0%	i	4	22%
CC(C)n1c(-c2ccco2)csc1=Nc1cccnc1	4	?	-10%	?	-8	13µM*
C/C(=N\NC(=O)c1cc(Br)ccc1O)c1ccccn1	10	i	-16%	i	-1	3%
CCOc1ccccc1NC(=O)c1cnn2c(C(F)F)cc(-c3ccccc3)nc12	.	18µM*	-8%	i	-2	-19%
CCOC(=O)c1c(C)oc2nc(C)nc(N3CCN(c4ccc(C)cc4C)CC3)c12	.	i	11%	i	3	17%

High-throughput results (PubChem)
